According to the supplement of paper PMC10037445:
Over roughly 2,900 compounds, “NF-kB SEAP reporter activity, fold change vs agonist alone” has its median near 0.99; the highest 2% begin near 2.6. The sample as a whole holds a higher share of the highest values than the screen did.

Key:
RAW-Dual [1] = assay: NF-kB SEAP reporter activity, fold change vs agonist alone; higher = enhanced NF-kB activity; conditions: cytotoxicity flag (confluency mask): not cytotoxic
Summary of the method: (§1)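 Library stock was pin-tooled at 50 nL into 384-well plates of RAW-Dual macrophages (50,000 cells/well, DMEM), followed 1 h later by a PRR agonist, and the cells were kept at 37 °C, 5% CO2. Supernatant collected after 20 hours was read for IRF by QuantiLuc luminescence and for NF-κB by QuantiBlue absorbance at 620 nm. Reporter activity is fold change over agonist-alone wells, and a well counted as cytotoxic when its IncuCyte confluency was below 70% of agonist controls in both mask sets.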

RAW-Dual [2] = assay: NF-kB SEAP reporter activity, fold change vs agonist alone; cytotoxicity flag (confluency mask): not cytotoxic; higher = enhanced NF-kB activity
Summary of the method: as §1

[3] = library stock concentration (final ~1000-fold dilution): 10 mM, agonist: Imiquimod (TLR7) […]
[4] = library stock concentration (final ~1000-fold dilution): 10 mM, agonist: MPLA (TLR4) […]
[5] = agonist: ODN 1826 (TLR9) 0.5 ug/mL
[6] = agonist: Pam2CSK4 (TLR2/6) 0.1 ug/mL
[7] = agonist: Pam3CSK4 (TLR2/1) 0.1 ug/mL

OCC1OC(c2ccc(F)c(Cc3cc4ccccc4s3)c2)C(O)C(O)C1O (stereo not given)
NF-kB SEAP reporter activity (RAW-Dual [1]; [3]): 1.06
NF-kB SEAP reporter activity (RAW-Dual [1]; [4]): 1.04

Nc1ccn(C2CSC(CO)O2)c(=O)n1 (stereo not given) (library stock concentration (final ~1000-fold dilution): 10 mM)
NF-kB SEAP reporter activity (RAW-Dual [2]; agonist: LPS (TLR4) 0.1 ug/mL): 0.862
NF-kB SEAP reporter activity (RAW-Dual [2]; [5]): 1.03
NF-kB SEAP reporter activity (RAW-Dual [2]; [6]): 0.999
NF-kB SEAP reporter activity (RAW-Dual [2]; [7]): 1.11

Nc1ccn(C2CSC(CO)O2)c(=O)n1 (stereo not given)
NF-kB SEAP reporter activity (RAW-Dual [1]; [3]): 0.893
NF-kB SEAP reporter activity (RAW-Dual [1]; [4]): 1.04

COC1CCC(N2C(=O)CNc3ncc(-c4ccc(C(C)(C)O)nc4)nc32)CC1 (stereo not given) (library stock concentration (final ~1000-fold dilution): 10 mM)
NF-kB SEAP reporter activity (RAW-Dual [2]; agonist: LPS (TLR4) 0.1 ug/mL): 0.463
NF-kB SEAP reporter activity (RAW-Dual [2]; [5]): 0.349
NF-kB SEAP reporter activity (RAW-Dual [2]; [6]): 0.719
NF-kB SEAP reporter activity (RAW-Dual [2]; [7]): 0.458

COC1CCC(N2C(=O)CNc3ncc(-c4ccc(C(C)(C)O)nc4)nc32)CC1 (stereo not given)
NF-kB SEAP reporter activity (RAW-Dual [1]; [3]): 0.711
NF-kB SEAP reporter activity (RAW-Dual [1]; [4]): 0.53

CC(NC(=O)C(=O)Nc1ccccc1C(C)(C)C)C(=O)NC(CC(=O)O)C(=O)COc1c(F)c(F)cc(F)c1F (stereo not given) (library stock concentration (final ~1000-fold dilution): 10 mM)
NF-kB SEAP reporter activity (RAW-Dual [2]; agonist: LPS (TLR4) 0.1 ug/mL): 0.607
NF-kB SEAP reporter activity (RAW-Dual [2]; [5]): 1.25
NF-kB SEAP reporter activity (RAW-Dual [2]; [6]): 0.912
NF-kB SEAP reporter activity (RAW-Dual [2]; [7]): 1.17

CC(NC(=O)C(=O)Nc1ccccc1C(C)(C)C)C(=O)NC(CC(=O)O)C(=O)COc1c(F)c(F)cc(F)c1F (stereo not given)
NF-kB SEAP reporter activity (RAW-Dual [1]; [3]): 1.15
NF-kB SEAP reporter activity (RAW-Dual [1]; [4]): 0.848

CCOC(=O)Nc1cc(-c2ccc(C)c(NS(C)(=O)=O)c2)nn2c(C)nnc12
NF-kB SEAP reporter activity (RAW-Dual [1]; [3]): 1.43
NF-kB SEAP reporter activity (RAW-Dual [1]; [4]): 2.52

CCOC(=O)Nc1cc(-c2ccc(C)c(NS(C)(=O)=O)c2)nn2c(C)nnc12 (library stock concentration (final ~1000-fold dilution): 10 mM)
NF-kB SEAP reporter activity (RAW-Dual [2]; agonist: LPS (TLR4) 0.1 ug/mL): 3.81
NF-kB SEAP reporter activity (RAW-Dual [2]; [5]): 1.93
NF-kB SEAP reporter activity (RAW-Dual [2]; [6]): 0.828
NF-kB SEAP reporter activity (RAW-Dual [2]; [7]): 1.44

CCOC(=O)C1=CC(OC(CC)CC)C(NC(C)=O)C(N)C1 (stereo not given)
NF-kB SEAP reporter activity (RAW-Dual [1]; library stock concentration (final ~1000-fold dilution): 2 mM, agonist: Imiquimod (TLR7) […]): 0.848
NF-kB SEAP reporter activity (RAW-Dual [1]; library stock concentration (final ~1000-fold dilution): 2 mM, agonist: MPLA (TLR4) […]): 1.03

CCOC(=O)C1=CC(OC(CC)CC)C(NC(C)=O)C(N)C1 (stereo not given) (library stock concentration (final ~1000-fold dilution): 2 mM)
NF-kB SEAP reporter activity (RAW-Dual [2]; agonist: LPS (TLR4) 0.1 ug/mL): 1.17
NF-kB SEAP reporter activity (RAW-Dual [2]; [5]): 1.08
NF-kB SEAP reporter activity (RAW-Dual [2]; [6]): 1.16
NF-kB SEAP reporter activity (RAW-Dual [2]; [7]): 1.11

N#Cc1cnc(Nc2cc(NCC3CNCCO3)c(C(F)(F)F)cn2)cn1 (stereo not given) (library stock concentration (final ~1000-fold dilution): 10 mM)
NF-kB SEAP reporter activity (RAW-Dual [2]; agonist: LPS (TLR4) 0.1 ug/mL): 1.37
NF-kB SEAP reporter activity (RAW-Dual [2]; [5]): 1.25
NF-kB SEAP reporter activity (RAW-Dual [2]; [6]): 1.34
NF-kB SEAP reporter activity (RAW-Dual [2]; [7]): 1.5

N#Cc1cnc(Nc2cc(NCC3CNCCO3)c(C(F)(F)F)cn2)cn1 (stereo not given)
NF-kB SEAP reporter activity (RAW-Dual [1]; [3]): 1.66
NF-kB SEAP reporter activity (RAW-Dual [1]; [4]): 0.936

COc1ccc2cc(-c3[nH]c(-c4ccc(S(C)=O)cc4)nc3-c3ccncc3)ccc2c1 (stereo not given) (library stock concentration (final ~1000-fold dilution): 10 mM)
NF-kB SEAP reporter activity (RAW-Dual [2]; agonist: LPS (TLR4) 0.1 ug/mL): 3.42
NF-kB SEAP reporter activity (RAW-Dual [2]; [5]): 2.22
NF-kB SEAP reporter activity (RAW-Dual [2]; [6]): 1.74
NF-kB SEAP reporter activity (RAW-Dual [2]; [7]): 2.04

COc1ccc2cc(-c3[nH]c(-c4ccc(S(C)=O)cc4)nc3-c3ccncc3)ccc2c1 (stereo not given)
NF-kB SEAP reporter activity (RAW-Dual [1]; [3]): 1.81
NF-kB SEAP reporter activity (RAW-Dual [1]; [4]): 2.57

CS(=O)c1ccc(-c2nc(-c3ccc(F)cc3)c(-c3ccncc3)[nH]2)cc1 (stereo not given)
NF-kB SEAP reporter activity (RAW-Dual [1]; [3]): 1.52
NF-kB SEAP reporter activity (RAW-Dual [1]; [4]): 1.61

CS(=O)c1ccc(-c2nc(-c3ccc(F)cc3)c(-c3ccncc3)[nH]2)cc1 (stereo not given) (library stock concentration (final ~1000-fold dilution): 10 mM)
NF-kB SEAP reporter activity (RAW-Dual [2]; agonist: LPS (TLR4) 0.1 ug/mL): 2.27
NF-kB SEAP reporter activity (RAW-Dual [2]; [5]): 0.762
NF-kB SEAP reporter activity (RAW-Dual [2]; [6]): 0.716
NF-kB SEAP reporter activity (RAW-Dual [2]; [7]): 1.02
